This excerpt belongs to a sample that is enriched for hits.
Pf Dd2 inh – inhibitors of Plasmodium falciparum Dd2 growth. P. falciparum Dd2 growth, SYBR Green, 72 h. Potency, µM (series often up to 28.9 µM), inactives show at the top dose activity, negative = inhibition, most hits filed as inhibitors. actives 4.3% (n = 120,000). AID 1347417; active = well fitted inhibition curve with a large enough effect;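 note: plate controls were DMSO vehicle for no effect and reference drug for full effect; nearly all actives have a fitted effect of over 65% in size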
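Readout: SYBR Green fluorescence, 485 nm excitation, 535 nm emission, after ~16 h lysis at 37C. Before that, Dd2-infected red cells (2.5% hematocrit) grew 72 h with compound, 29 uM top final concentration.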
Starred values were filed as active, the others as inactive; [ ] = dose if it differs, or a comment. Potency is the fitted concentration of half-maximal effect.

CCC(C)n1c(C(C)CC(=O)Cc2ccccc2)nc2cccnc21 (stereo not given) was read as Pf Dd2 inh -24.6%.
Screening CC(C)OCCCNC(=O)C1CC(=O)N(c2n[nH]c3cc(Br)ccc23)C1 (stereo not given) returned Pf Dd2 inh -10.8%.
CCOc1ccc2c(c1)c(=O)c(S(=O)(=O)c1ccccc1)cn2CC(=O)Nc1ccccc1OC was read as Pf Dd2 inh 11.2µM*.
`Cc1cnc(C2CCOCC2)n1C1CCNCC1` gave Pf Dd2 inh 0.1%.
Screening Cc1ccc(CNC(=O)CSc2nc3n[nH]c(C)c3c(=N)n2-c2ccccc2Cl)cc1 returned Pf Dd2 inh 3.55µM*.
`COc1ccc(S(=O)(=O)c2cn(C)c3ccc(C)cc3c2=O)cc1` gave Pf Dd2 inh 21.3%.
CCCc1cncnc1N1CCN(C2CCN(Cc3ccco3)CC2)CC1 was read as Pf Dd2 inh -7.7%.
CCC(=O)N1CCC2(CC1)CC(N(CC)CC)CCO2 (stereo not given) was read as Pf Dd2 inh 65.1%.
`O=C1NCc2ccccc2CC12CCCN2Cc1ccc2ccccc2n1` (stereo not given) gave Pf Dd2 inh 5.2%.
Screening COc1ccccc1NC(=O)c1cc2ccc3cccnc3c2[nH]1 returned Pf Dd2 inh inactive.
Cn1nc(C(=O)NCCc2noc(-c3ccncc3)n2)c2ccccc21 was read as Pf Dd2 inh -19.0%.
`COc1cccc(CNC[C@H]2O[C@H](Cc3cc(-c4ccccc4)on3)CC[C@@H]2O)c1` gave Pf Dd2 inh 2.51µM*.
For Cc1nn(-c2ccc(C(F)(F)F)cc2)c(C)c1[C@@H]1C=C[C@@H](NS(=O)(=O)c2ccccc2)C1 the results were Pf Dd2 inh inactive.
`CCOc1ccc(-c2nnc(SCC(=O)NC3CCCC3)nc2-c2ccc(OCC)c(OC)c2)cc1OC` gave Pf Dd2 inh 90.6%.
For COc1cc(CNC(=O)c2cc3cn(C(C)C)cc3s2)cc(OC)c1 the results were Pf Dd2 inh 12.6µM*.
O=C(c1ccc2c(c1)N(Cc1cccc(Cl)c1)C(=O)c1ccccc1S2=O)N1CCC(Cc2ccccc2)CC1 (stereo not given) was read as Pf Dd2 inh -24.5%.
For CCCOc1cc(C)c2c(c1C)C[C@H](C(C)C(=O)N1CCC(O)CC1)CC2 (stereo not given in full) the results were Pf Dd2 inh inactive.
Screening Cc1ccc(NC(=O)CN2C(=O)CC(c3ccc(F)cc3)=Nc3ccccc32)cc1F returned Pf Dd2 inh -28.4%.
Screening CCN(CC)Cc1cnc2c(C(=O)N3CCCN4CCC[C@H]4C3)cnn2c1 returned Pf Dd2 inh -23.1%.
`Cc1cc(C(=O)NCC2(COc3ccc(S(C)(=O)=O)cc3)C[C@@H](O)[C@@H](O)C2)n(C)n1` (stereo not given in full) gave Pf Dd2 inh 10.4%.
`CN1C(=O)COC[C@@H]1[C@H](O)c1ccc(NC(=O)CC(C)(C)C)cc1` gave Pf Dd2 inh -12.5%[44.1 µM].
For CCCCn1c(SCC(=O)NCc2ccc(C)cc2)nc2c(sc3ccccc32)c1=O the results were Pf Dd2 inh 46.0%.
Screening COc1ccc2cc1Nc1ccc(cc1)C[C@H](NCc1ccncc1)C(=O)N(C)[C@H](C(=O)NCc1ccc(OC(F)(F)F)cc1)C2 returned Pf Dd2 inh -20.3%.
CC1(C)[C@H](Cc2cc(COc3ccccc3)on2)C[C@@H]1NC(=O)COc1ccccc1 was read as Pf Dd2 inh 8.91µM*.
`Cc1ccc(C#N)c(N2CCCC(c3nccn3CC3CCC3)C2)n1` (stereo not given) gave Pf Dd2 inh inactive.
Screening COCCOc1ccc2c(n1)CCN(C(=O)c1ccc(OC)cc1OC)C2 returned Pf Dd2 inh -2.2%.
For CC(=O)c1cccc(NC(=O)O[C@@H]2CO[C@H]3[C@@H]2OC[C@@H]3NC(=S)NC2CCCCC2)c1 the results were Pf Dd2 inh inactive.
COC(=O)c1c(NC(C)=O)c2cc(NC3CCN(C(C)=O)CC3)cnc2n1CC1CCCO1 (stereo not given) was read as Pf Dd2 inh -0.7%.
OCCc1ccc(Nc2cnc3ccc(-c4cccc(CO)c4)nn23)cc1 was read as Pf Dd2 inh inactive.
For CCc1cc(=O)n(CC(=O)Nc2cc(C)ccc2OC)c(-c2ccccc2)n1 the results were Pf Dd2 inh inactive.
`CC1CCC(NC(=O)c2ccc3c(c2)N(Cc2cccc(Cl)c2)C(=O)c2ccccc2S3(=O)=O)CC1` (stereo not given) gave Pf Dd2 inh 11.2µM*.
For COC(=O)CNC(=O)c1cc(-c2cnccc2Cl)c2cccn2n1 the results were Pf Dd2 inh 0.6%.
Cc1ncsc1CN1CCCCCCNC(=O)CC1 was read as Pf Dd2 inh 8.9%.
Screening COc1ccc(CNC(=O)CSc2n[nH]c(-c3ccc(OC)cc3)n2)cc1 returned Pf Dd2 inh inactive.
`O=C(Nc1ccc([C@H]2OCC(=O)N(CC3CCCCC3)[C@@H]2CO)cc1)c1ccccn1` gave Pf Dd2 inh 11.2µM*.
Cn1cc(CN2CCc3ccccc32)ccc1=O was read as Pf Dd2 inh -6.4%.
Screening O=C(Cc1ccc(Cl)cc1)NCC1COc2ncncc2C(=O)N1Cc1ccccc1 (stereo not given) returned Pf Dd2 inh inactive.
`CC(=O)N1Cc2ccccc2CC2(CCN(CC3CCCC3)CC2)C1` gave Pf Dd2 inh -25.8%.
COc1ccc(C2Cn3nnc(C(=O)N4CCC(C(=O)NCc5cccc(F)c5)CC4)c3CO2)cc1 (stereo not given) was read as Pf Dd2 inh -2.1%.
`COC(=O)c1ccccc1N(C)S(=O)(=O)c1cc2c3c(c1)CC(=O)N3CCC2` gave Pf Dd2 inh 7.94µM*.
CC1CCCN1C(=O)c1cc(-c2cnn(C(C)C)c2)nc2cc(F)ccc12 (stereo not given) was read as Pf Dd2 inh -15.2%.
For Cc1cnc(C(=O)N2CCc3onc(-c4ccc(F)c(F)c4)c3C2)cn1 the results were Pf Dd2 inh -12.2%.
`COc1cccc(CN2CCCCCCN(C)C(=O)[C@@H]3CCC[C@@H]32)n1` gave Pf Dd2 inh 2.51µM*.
For CCOC(=O)c1c(C)oc2nc(C)nc(N3CCN(c4ccccc4F)CC3)c12 the results were Pf Dd2 inh 3.16µM*.
For O=[S+]1([O-])NCC2(CCN(Cc3cccc(C(F)(F)F)c3)C2)Oc2ccncc21 (stereo not given) the results were Pf Dd2 inh 0.4%.
For O=C(c1cc2ccc3cccnc3c2[nH]1)N1CCCCC1 the results were Pf Dd2 inh 6.8%.
CCC1CN(C(=O)N2CCC(C(=O)NCCC3=CCCCC3)CC2)c2cc(C)ccc2O1 (stereo not given) was read as Pf Dd2 inh 12.6µM*.
COc1ccc(-c2cc(C[C@@H]3CC[C@H](O)[C@@H](CNC(=O)N4CCOCC4)O3)no2)cc1 was read as Pf Dd2 inh inactive.
CCN(CC)C[C@H]1CN2CC[C@H]1C[C@@H]2CNS(=O)(=O)c1ccccc1 was read as Pf Dd2 inh inactive.
For O=C(C1CCCC1)N1CCC(Cc2ccccc2)(C(=O)O)CC1 the results were Pf Dd2 inh 4.2%.
COc1ccccc1-c1cc([C@H]2CN3CC[C@H]2C[C@@H]3CNC(=O)c2ccc(C)cc2)n(C)n1 was read as Pf Dd2 inh inactive.
Screening O=C(Nc1ccc(-c2cc(C(F)(F)F)nn2-c2ccccc2)cc1)c1cccc(F)c1 returned Pf Dd2 inh 11.2µM*.
Cc1ccc(C(=O)NC2CCN(c3cnn(C)c(=O)c3)CC2)cc1C was read as Pf Dd2 inh -4.9%.
Screening COCc1cc(C[C@@H]2C[C@H](NC(=O)c3ccnc(Cl)c3)C2(C)C)no1 returned Pf Dd2 inh inactive.
`Cc1ccc(-c2nc3cccnc3s2)cc1NC(=O)C(C)C` gave Pf Dd2 inh -21.1%.

Compound activity (PubChem BioAssay)
